Screens (PubChem BioAssay)
The sample as a whole holds a higher share of hits than the screen did.
CD40 NFkB inh = CD40 pathway inhibition in BL2 cells; AID 1053188; BL2 NF-kB luciferase reporter, CD40L-induced, 4 h; 0.94% of 83,000 active; inhibition, % at 10 µM;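 active means mean inhibition of at least 50% with a set share of replicates also reaching that level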;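 further: 0% = neutral control wells and 100% = IKK inhibitor VII at 50 µM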
Active calls of the source: *; ! = not confirmed by another sample; [ ] = dose if it differs, or a comment.

SMILES	CD40 NFkB inh
COc1cccc(CN(C)C[C@@H]2OCc3ccccc3-c3c(n(C)c4ccccc34)C(=O)N([C@H](C)CO)C[C@@H]2C)c1	9
CC(=O)Nc1ccc2c(c1)CC(=O)N(C)C[C@H](C)[C@@H](CN(C)C(=O)NC(C)C)O2	-2
CCN(CC)c1ccc2nc3ccc(N)cc3[n+](-c3ccccc3)c2c1	88*
Cc1cccnc1Nc1ncnc(N)c1[N+](=O)[O-]	3
O=C(c1nnsc1S(=O)(=O)c1ccc(Cl)cc1)N1CCOCC1	97*
COc1ccc(C(=O)Nc2ccc3ccccc3n2)c(OC)c1OC	51*
CCCC#Cc1ccc2c(c1)[C@H]1[C@H](CCN1C(=O)C1CC1)[C@H](CO)N2	-48
O=C(C[C@@H]1C[C@@H]2c3cc(NC(=O)Nc4ccc(C(F)(F)F)cc4)ccc3O[C@@H]2[C@@H](CO)O1)NCc1cc(F)ccc1F	10[25 µM]
CC(=NNC(=S)N1CCN(c2ccccn2)CC1)c1ccccn1	2
Cc1cc(C(=O)COC(=O)CNC(=O)c2ccccc2)c(C)n1CC1CCCO1 (configuration not stated)	58*
Cn1c(NCc2c(O)ccc3ccccc23)nc2ccccc21	-12
N#Cc1ccc(-c2ccc(C3[C@@H]4CN(C(=O)C5CCC5)C[C@H]3N4)cc2)cc1 (some centres not stated)	44
O=C1C(=NO)CCc2ccccc21	35*
CCC(=O)N1[C@@H]2Cn3c(ccc(-c4ccc(F)cc4)c3=O)[C@H]1[C@@H](C(=O)N(C)C)[C@@H]2CO	2[25 µM]
CC(C)NC(=O)N(C)C[C@@H]1OCc2ccccc2-c2c(n(C)c3ccccc23)C(=O)N([C@H](C)CO)C[C@@H]1C	-8
c1ccc(-c2noc(-c3ccncc3)n2)nc1	-47
Cc1cc(C(=O)COC(=O)c2ccc(Br)o2)c(C)n1C	-7
COc1ccc(C2C(=O)c3ccccc3C2=O)cc1	-9
Cc1ccc(-c2cnc3c(c2)C(=O)N([C@H](C)CO)C[C@@H](C)[C@H](CN(C)C(=O)CN(C)C)O3)cc1	-20[25 µM]
CC(=O)c1ccc(-c2nc3ccccc3n2C)o1	-65
Cc1nnc(NC(=O)c2ccc(-c3ccc(Cl)cc3)o2)s1	2
CC(C)NC(=O)Nc1cccc2c1O[C@H](CN(C)C(=O)OC(C)(C)C)[C@@H](C)CN(C)C2=O	-35
COCCNC(=O)[C@@H]1[C@@H](CO)[C@@H]2Cn3c(ccc(-c4ccccc4OC)c3=O)[C@@H]2N1C(=O)C1CCC1	5[25 µM]
CN(C)C(=O)C[C@H]1CC[C@@H]2[C@H](COc3ccc(NC(=O)C4CCC4)cc3C(=O)N2C)O1	0
Cc1noc(C)c1S(=O)(=O)Nc1ccc2c(c1)CC(=O)N([C@@H](C)CO)C[C@@H](C)[C@@H](CN(C)Cc1ccc(Cl)c(Cl)c1)O2	15
SMILES	CD40 NFkB inh
CN(C)CC(=O)Nc1ccc2c(c1)[C@@H]1C[C@H](CC(=O)N3CCCCC3)O[C@H](CO)[C@@H]1O2	2[25 µM]
N#Cc1cccc(-c2ccc(C3[C@H]4CNC[C@@H]3N4C(=O)Nc3ccc(F)cc3)cc2)c1 (some centres not stated)	-9
COc1cccc(-c2ccc(C3[C@@H]4CN(S(=O)(=O)c5ccccc5)C[C@H]3N4)cc2)c1 (some centres not stated)	24
C[C@]12CC[C@H](O)CC1=CCC1C2CC[C@@]2(C)C1CC[C@@H]2NC(=O)[C@@H](N)Cc1ccccc1 (some centres not stated)	10
c1cc(-c2cnn3cc(-c4ccc(OCCN5CCCCC5)cc4)cnc23)ccn1	87*[25 µM]
COc1ccc2c3c([nH]c2c1)[C@@H](CO)N(C(=O)Nc1ccc(F)cc1)CC31CCN(S(=O)(=O)c2cn(C)cn2)CC1	-5[25 µM]
C[C@@H]1CN([C@@H](C)CO)C(=O)Cc2cc(NS(=O)(=O)c3ccccc3)ccc2O[C@H]1CN(C)Cc1ccc(Cl)c(Cl)c1	68*
COc1cccc(C#Cc2ccc3c(c2)[C@H]2[C@H](CCN2S(=O)(=O)c2cccc(OC)c2)[C@H](CO)N3)c1	-14
C[C@H]1CN(C)C(=O)c2cc(N(C)C)ccc2O[C@@H]1CN(C)C	-41
CN1C[C@@H]2[C@H](c3ccccc31)[C@H](CO)N2C(=O)c1ccccn1	-8[25 µM]
Cc1ccccc1S(=O)(=O)N1[C@H](C#N)[C@H](c2ccc(C#CC3CCCC3)cc2)[C@H]1CO	40*
C[C@H]1CN(C)C(=O)c2cc(N(C)C)ccc2O[C@H]1CN(C)C	10
COc1cccc(CNC(=O)[C@H]2[C@H](CO)[C@H]3Cn4c(ccc(-c5ccncc5)c4=O)[C@@H]2N3C(C)=O)c1	4[25 µM]
O=C(C[C@H]1C[C@H]2c3cc(NC(=O)CC4CC4)ccc3O[C@H]2[C@H](CO)O1)NCC1CC1	6[25 µM]
O=C(C1CC1)N1C[C@@H]2N[C@H](C1)C2c1ccc(-c2ccccc2F)cc1 (some centres not stated)	83*!
COc1ccccc1-c1ccc([C@H]2[C@@H](CO)N(C(=O)C3CCCC3)[C@H]2C#N)cc1	-15
CO[C@@H]1CN(C)C(=O)c2cc(NC(=O)NC3CCCCC3)ccc2OC[C@H](C)NC[C@@H]1C	-3
COc1ccccc1-c1ccc2n(c1=O)C[C@@H]1[C@@H](CO)[C@H](C(=O)N[C@H](C)c3ccccc3)[C@H]2N1C	2[25 µM]
CCC(=O)N1[C@H](CO)[C@H](c2ccc(-c3ccccc3)cc2)[C@@H]1CNC(=O)COC	1
CC(C)NC(=O)N(C)C[C@@H]1Oc2c(cccc2N(C)C)C(=O)N(C)C[C@@H]1C	-3
O=C1c2ccccc2-c2nc3ccccc3cc21	-84
CCCNC(=O)N1[C@H](CO)[C@H](c2ccc(-c3cccnc3)cc2)[C@@H]1C#N	32[25 µM]
CC[n+]1c(/C=C2/C=C(C)CC(C)(C)C2)sc2ccc(OC)cc21	80*
CNC[C@@H]1Oc2ccccc2CC(=O)N(C)C[C@@H]1C	-5
O=C1c2sc3nc4ccccc4n3c2C(=O)N1c1ccccc1Cl	52*
SMILES	CD40 NFkB inh
C[C@@H]1CN(C)C(=O)Cc2cc(NS(C)(=O)=O)ccc2O[C@@H]1CN(C)C	3
c1ccc(-c2nccc(-c3ccco3)n2)nc1	-25
N#C[C@H]1[C@@H](c2ccccc2-c2cccc(F)c2)[C@@H](CO)N1C(=O)C1CCCCC1	17[25 µM]
Cc1ccc(Nc2ncccc2C(=O)O)cc1C	-63
Cc1ccccc1-c1ccc(C2[C@@H]3CN(C(=O)Cc4ccncc4)C[C@H]2N3)cc1 (some centres not stated)	10[25 µM]
CN(C)S(=O)(=O)c1cccc(-c2cn3ccccc3n2)c1	-28
Cc1nonc1C(=O)N/N=C/c1ccc([N+](=O)[O-])o1	-6
CO[C@@H]1CN(C)C(=O)c2ccc(NC(=O)C3CCOCC3)cc2OC[C@@H](C)N(CC2CC2)C[C@@H]1C	-10
Cc1ccc(-c2cc(C(=O)N3CCOCC3)c3ccccc3n2)o1	-11
CCN(CC(=O)Nc1ccccc1C(F)(F)F)C(=O)Cc1sc(C)nc1-c1ccc(F)cc1	-13
CC(=O)c1cnc(-c2ccccc2Cl)s1	1
C[C@@H]1CN([C@H](C)CO)C(=O)c2c(c3ccccc3n2C)-c2ccccc2CO[C@H]1CN(C)Cc1cccc(O)c1	9
